# Laboratory results from PubChem BioAssay.
# Calls of active or inactive are those of the source.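 The calls were made as follows, unless noted: active = growth inhibition above 50% at the single 2 µM test dose, taken to imply half-maximal potency below 2 µM; inactive = the rest.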
# Experiment: antimalarial activity against Dd2 strain (AID 2302);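 also: 0% = DMSO untreated growth and 100% = chloroquine plus artemisinin killed control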
# Conditions: P. falciparum Dd2 in RBCs, LDH growth readout, 72 h; at 2 µM; stronger effect = higher value
row,Structure (SMILES),growth inhibition
1,O=c1cc(NCCCNCc2ccccc2-c2ccccc2)[nH]c2ccccc12,46% (inactive)
2,Cc1cc(OCC2CCCO2)c2cc(NC(=O)C(=O)Nc3ccc4nc(C)cc(OCC5CCCO5)c4c3)ccc2n1 (stereo not given),32% (inactive)
3,COc1cncc(/C=C/c2cncc(C(=O)NCCc3ccc(Cl)cc3Cl)c2)c1,49% (inactive)
4,NC1=NC2(CCCC2)N(c2ccc(Cl)cc2)C(N)=N1,-1% (inactive)
5,CN1CCN(c2ccnc3ccc(NC(=O)Cc4ccc(-c5ccncc5)c5ccccc45)cc23)CC1,101% (active)
6,CN1CCN(c2ccc(CNc3ccc4ncc(-c5cccc(OC(F)(F)F)c5)n4n3)cc2)CC1,78% (active)
7,O=[N+]([O-])c1cccc(CNCC2CCN(CC3CCCCC3)CC2)c1,14% (inactive)
8,CCNC(=O)c1cc(S(=O)(=O)N2CCN(c3ccccn3)CC2)cs1,94% (active)
9,CN(C)CCNC(=O)[C@H](Cc1ccccc1)NC(=O)c1ccc(O)c(-c2ccc(Cl)c(Cl)c2)c1,0% (inactive)
10,Cc1noc(C)c1-c1cccc(C(=O)NC2CCN(CCNC(=O)C(c3ccccc3)c3ccccc3)CC2)c1,74% (active)
11,Cc1c(NCCCNCc2cc(Cl)cc(Cl)c2Cl)[nH]c2ccccc2c1=O,86% (active)
12,CCOC(=O)C(Oc1ccc2ccccc2c1)C(=O)OCC,0% (inactive)
13,CC(C)CN1C(=O)c2ccc(C(=O)Nc3nccs3)cc2C1=O,0% (inactive)
14,CC(C)c1cccc(OCC2CCN(c3ncc(C(=O)Nc4ccccc4)cc3Cl)CC2)c1,88% (active)
15,O=C(NCc1ccc(Cl)cc1)c1ccc(C(=O)NCC2CCCN2CC2CCCCC2)cc1 (stereo not given),10% (inactive)
16,COc1ccc(NC(=O)N2CCCN(CCCCCNC(=O)/C=C/c3ccc(Cl)cc3)CC2)cc1Cl,1% (inactive)
17,CC(C)CNCc1cccc(-c2cccc(CN(CCCN3CCN(C)CC3)C(=O)NC3CCCCC3)c2)c1,84% (active)
18,COc1cc(CCN(C)Cc2ccc(OC)c(OC)c2)ccc1NC(=O)c1cccc2c(=O)c3cccc(F)c3[nH]c12,26% (inactive)
19,COC(=O)c1ccc2nc(-c3ccc(/C=C/C(=O)NC4CCN(Cc5ccccc5)CC4)cc3)[nH]c2c1,88% (active)
20,O=C(OCc1ccccc1)N1CCc2c([nH]c3ccccc23)C1CCC(F)(F)F (stereo not given),81% (active)

row,Structure (SMILES),growth inhibition
1,CN(C)CCNCc1ccc(-c2ccc3c(Nc4ccc(F)cc4Cl)ccnc3c2)o1,100% (active)
2,COc1cc(NC(=O)c2sc(-c3ccc(Cl)cc3)cc2NC(=O)c2cccc(N(C)C)c2)ccc1OCCN1CCCC1,67% (active)
3,Cc1cc(NCCC(=O)Nc2ccccc2)nc(NCCc2cccs2)n1,20% (inactive)
4,Cc1nccn1Cc1cc(C(C)(C)C)c(O)c(C(C)(C)C)c1,-4% (inactive)
5,CCc1cc2c(=O)c(-c3nc(C)cs3)c([C@H](N)Cc3ccc(O)cc3)oc2cc1O,19% (inactive)
6,CNCCNc1nccc(N2CCc3ncnc(Nc4ccc(OCc5cccc(F)c5)c(Cl)c4)c3C2)n1,98% (active)
7,Cc1[nH]c(C)c(-c2ccc(-c3ccc(C(F)(F)F)cc3C(F)(F)F)nc2)c(=O)c1Br,97% (active)
8,CN(C)C1CCN(CC#Cc2cc3ncnc(Nc4ccc(OCc5cccc(F)c5)c(Cl)c4)c3s2)CC1,5% (inactive)
9,CCCCCCCOc1ccc(NC(=O)Nc2ccc(Cn3ncc(N4CCCNCC4)c(Cl)c3=O)cc2)cc1,28% (inactive)
10,c1ccc2c3c(ccc2c1)Sc1c(ccc2ccccc12)N3,31% (inactive)
11,COc1ccc(CNCc2cccc(-c3cccc(-c4nc5ccccc5[nH]4)c3)c2)cc1,50% (active)
12,COc1ccc(CNCCc2cccs2)cc1-c1cccc(S(=O)(=O)NCCN2CCCC2)c1,41% (inactive)
13,N#Cc1cccc(Nc2ncc3c(-c4cccc(NC(=O)Cc5cccc(Cl)c5)c4)c[nH]c3n2)c1,95% (active)
14,CN1CCN(CC2(Nc3nccc(NCc4ccc(Cl)cc4Cl)n3)CCCCC2)CC1,58% (active)
15,O=S(=O)(c1c(Cl)cc(Cl)cc1Cl)N1CCCCC(c2ccc(C(F)(F)F)cc2)=N1,99% (active)
16,CCC(C)(C)C1CCc2[nH]c3ccccc3c(=O)c2C1 (stereo not given),96% (active)
17,Cc1cccc2[nH]c(-c3cccc(-c4ccc(CNCc5cccc(N)c5)cc4)c3)nc12,93% (active)
18,Oc1ccccc1CCNC1CCc2ccccc2C1 (stereo not given),95% (active)
19,Cn1cncc1-c1ccc2ncnc(Nc3ccc(OCc4ccccc4)cc3)c2c1,99% (active)
20,CC(=O)Nc1cccc(C(=O)Nc2ccc(-c3cccc(-c4nc5ccc(C(F)(F)F)cc5[nH]4)c3)cc2)c1,85% (active)

# Experiment: human hepatoma cell viability loss – ATP luminescence, cytotoxicity control for P. falciparum antimalarial project, primary screen (AID 2303;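 active = inhibition above 50%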;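 also: 0% = DMSO wells and 100% = digitonin-killed cells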)
# Conditions: HepG2 viability, 24-48 h, at 10 µM, stronger effect = higher value
row,Structure (SMILES),inhibition
1,O=c1cc(NCCCNCc2ccccc2-c2ccccc2)[nH]c2ccccc12,0% (inactive)
2,Cc1cc(OCC2CCCO2)c2cc(NC(=O)C(=O)Nc3ccc4nc(C)cc(OCC5CCCO5)c4c3)ccc2n1 (stereo not given),7% (inactive)
3,COc1cncc(/C=C/c2cncc(C(=O)NCCc3ccc(Cl)cc3Cl)c2)c1,-3% (inactive)
4,NC1=NC2(CCCC2)N(c2ccc(Cl)cc2)C(N)=N1,-8% (inactive)
5,CN1CCN(c2ccnc3ccc(NC(=O)Cc4ccc(-c5ccncc5)c5ccccc45)cc23)CC1,32% (inactive)
6,CN1CCN(c2ccc(CNc3ccc4ncc(-c5cccc(OC(F)(F)F)c5)n4n3)cc2)CC1,25% (inactive)
7,O=[N+]([O-])c1cccc(CNCC2CCN(CC3CCCCC3)CC2)c1,11% (inactive)
8,CCNC(=O)c1cc(S(=O)(=O)N2CCN(c3ccccn3)CC2)cs1,7% (inactive)
9,CN(C)CCNC(=O)[C@H](Cc1ccccc1)NC(=O)c1ccc(O)c(-c2ccc(Cl)c(Cl)c2)c1,-1% (inactive)
10,Cc1noc(C)c1-c1cccc(C(=O)NC2CCN(CCNC(=O)C(c3ccccc3)c3ccccc3)CC2)c1,27% (inactive)
11,Cc1c(NCCCNCc2cc(Cl)cc(Cl)c2Cl)[nH]c2ccccc2c1=O,35% (inactive)
12,CCOC(=O)C(Oc1ccc2ccccc2c1)C(=O)OCC,8% (inactive)
13,CC(C)CN1C(=O)c2ccc(C(=O)Nc3nccs3)cc2C1=O,3% (inactive)
14,CC(C)c1cccc(OCC2CCN(c3ncc(C(=O)Nc4ccccc4)cc3Cl)CC2)c1,9% (inactive)
15,O=C(NCc1ccc(Cl)cc1)c1ccc(C(=O)NCC2CCCN2CC2CCCCC2)cc1 (stereo not given),21% (inactive)
16,COc1ccc(NC(=O)N2CCCN(CCCCCNC(=O)/C=C/c3ccc(Cl)cc3)CC2)cc1Cl,15% (inactive)
17,CC(C)CNCc1cccc(-c2cccc(CN(CCCN3CCN(C)CC3)C(=O)NC3CCCCC3)c2)c1,16% (inactive)
18,COc1cc(CCN(C)Cc2ccc(OC)c(OC)c2)ccc1NC(=O)c1cccc2c(=O)c3cccc(F)c3[nH]c12,14% (inactive)
19,COC(=O)c1ccc2nc(-c3ccc(/C=C/C(=O)NC4CCN(Cc5ccccc5)CC4)cc3)[nH]c2c1,12% (inactive)
20,O=C(OCc1ccccc1)N1CCc2c([nH]c3ccccc23)C1CCC(F)(F)F (stereo not given),0% (inactive)

row,Structure (SMILES),inhibition
1,CN(C)CCNCc1ccc(-c2ccc3c(Nc4ccc(F)cc4Cl)ccnc3c2)o1,31% (inactive)
2,COc1cc(NC(=O)c2sc(-c3ccc(Cl)cc3)cc2NC(=O)c2cccc(N(C)C)c2)ccc1OCCN1CCCC1,49% (inactive)
3,Cc1cc(NCCC(=O)Nc2ccccc2)nc(NCCc2cccs2)n1,26% (inactive)
4,Cc1nccn1Cc1cc(C(C)(C)C)c(O)c(C(C)(C)C)c1,8% (inactive)
5,CCc1cc2c(=O)c(-c3nc(C)cs3)c([C@H](N)Cc3ccc(O)cc3)oc2cc1O,11% (inactive)
6,CNCCNc1nccc(N2CCc3ncnc(Nc4ccc(OCc5cccc(F)c5)c(Cl)c4)c3C2)n1,30% (inactive)
7,Cc1[nH]c(C)c(-c2ccc(-c3ccc(C(F)(F)F)cc3C(F)(F)F)nc2)c(=O)c1Br,30% (inactive)
8,CN(C)C1CCN(CC#Cc2cc3ncnc(Nc4ccc(OCc5cccc(F)c5)c(Cl)c4)c3s2)CC1,34% (inactive)
9,CCCCCCCOc1ccc(NC(=O)Nc2ccc(Cn3ncc(N4CCCNCC4)c(Cl)c3=O)cc2)cc1,60% (active)
10,c1ccc2c3c(ccc2c1)Sc1c(ccc2ccccc12)N3,-7% (inactive)
11,COc1ccc(CNCc2cccc(-c3cccc(-c4nc5ccccc5[nH]4)c3)c2)cc1,24% (inactive)
12,COc1ccc(CNCCc2cccs2)cc1-c1cccc(S(=O)(=O)NCCN2CCCC2)c1,56% (active)
13,N#Cc1cccc(Nc2ncc3c(-c4cccc(NC(=O)Cc5cccc(Cl)c5)c4)c[nH]c3n2)c1,-1% (inactive)
14,CN1CCN(CC2(Nc3nccc(NCc4ccc(Cl)cc4Cl)n3)CCCCC2)CC1,98% (active)
15,O=S(=O)(c1c(Cl)cc(Cl)cc1Cl)N1CCCCC(c2ccc(C(F)(F)F)cc2)=N1,6% (inactive)
16,CCC(C)(C)C1CCc2[nH]c3ccccc3c(=O)c2C1 (stereo not given),16% (inactive)
17,Cc1cccc2[nH]c(-c3cccc(-c4ccc(CNCc5cccc(N)c5)cc4)c3)nc12,19% (inactive)
18,Oc1ccccc1CCNC1CCc2ccccc2C1 (stereo not given),-4% (inactive)
19,Cn1cncc1-c1ccc2ncnc(Nc3ccc(OCc4ccccc4)cc3)c2c1,4% (inactive)
20,CC(=O)Nc1cccc(C(=O)Nc2ccc(-c3cccc(-c4nc5ccc(C(F)(F)F)cc5[nH]4)c3)cc2)c1,81% (active)
